# HT1080NT lethal: kills 2HG-producing HT-1080-NT fibrosarcoma cells; AID 686970; Potency, µM (series often up to 46.1 µM), for inactives: at the highest dose activity, negative = less viability, usual class: cytotoxic; HT-1080-NT fibrosarcoma viability, CellTiter-Glo ATP luminescence, 48 h; 360,000 compounds, 1.6% hits;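 note: NT is the 2HG producing partner of a matched IDH1 knockdown line; potency is the fitted concentration of half-maximal effect; 0% = DMSO-treated cells and -100% = media-only wells without cells; nearly all actives have a fitted effect of over 55% in size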
#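 Viability of the 2HG-overproducing fibrosarcoma line after 48 hours of compound exposure at 37 degrees C was determined by luminescence with CellTiter-Glo, and concentration-effect curves were then fitted and categorized.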
# IL-1B inflam inh: inflammasome signaling inhibition, IL-1 beta readout; 360,000 compounds, 4.7% hits; THP-1 LPS/ATP IL-1B secretion, AlphaLISA, 16 h; active compounds read low; activity change, % at 57.5 µM; AID 743279; in the data active = activity change below about -50%; inconclusive = mostly about -30% to -49%
#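 THP-1 cells pretreated 1 hr with compounds (up to 57.5 uM final), then stimulated with LPS (250 ng/mL final) plus ATP (1.25 mM final); secreted IL-1B measured by AlphaLISA after 16 hr, decreased signal indicating inhibition.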
# HT1080 IDH1KD tx: toxicity to HT-1080 IDH1 knockdown cells (counter line); HT-1080 IDH1 knockdown viability, ATP luminescence, 48 h; Potency, µM (highest dose often 46.1 µM), inactives show at the highest dose activity, negative = toxicity, hits mostly cytotoxic; 360,000 compounds, 2% hits; AID 686971;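 note: potency is the fitted concentration of half-maximal effect; 0% = DMSO wells and -100% = cell-free medium wells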
#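 Assay cells: HT-1080 with IDH1 knockdown, 750 per well, RPMI/5% FBS. Exposure: 48 h at 37 °C following 2 h pre-incubation. Read: CellTiter-Glo luminescence; fitted concentration-response, curve class assigned.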
# DT40 TDP1 CPT: growth inhibition of DT40 Tdp1-/-;hTDP1 cells with camptothecin (screen for TDP1 inhibitors) | chicken DT40 Tdp1-/-;hTDP1 cells + 20 nM CPT, ATP luminescence, 48 h | Potency, µM (top dose mostly 46.2 µM), for the others: top-dose activity change, negative = growth inhibition, usual class: inhibitors | 420,000 compounds, 12% hits | AID 686979; note: potency is the fitted concentration of half-maximal effect; nearly all actives have a fitted effect of over 55% in size
#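 Chicken DT40 Tdp1-/- cells complemented with human TDP1, 400 cells/well, exposed to compounds plus 20 nM camptothecin for at least 48 h at 37 C; viability read as ATP content by CellTiter-Glo luminescence.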
# DT40 TDP1 no CPT: qHTS for Inhibitors of human tyrosyl-DNA phosphodiesterase 1 (TDP1): qHTS in cells in absence of CPT; 420,000 compounds, 15% hits; DT40 Tdp1-/- hTDP1 cells, no CPT, ATP luminescence, 48 h; Potency, µM (series often up to 46.2 µM), without a hit: at the top dose activity change, negative = growth inhibition, usual class: inhibitors; note: potency is the fitted concentration of half-maximal effect; nearly all actives have a fitted effect of over 55% in size
#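 Stably hTDP1-transfected Tdp1-null chicken DT40 cells were treated with library compounds minus camptothecin and grown for at least 48 hr at 37 °C, after which cellular ATP was quantified by luminescence.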
# * marks the source's active call; other numbers are inactive results; u = inconclusive; x = no result shown; [ ] = another dose, or the depositor's remark. Compounds with a hit are over-represented: about 19% of the library has one in this group of screens. Unless noted, calls come from the whole dose curve; as a rule, active = well fitted curve in the direction sought with a large enough effect; inconclusive = small, poorly fitted or top-dose-only effect, or another doubt; inactive = no such curve, though single readings can be large; an effect the other way counts as inactive or inconclusive. Unless noted, % is set by controls: 0 for no effect and ±100 for the full control effect.
SMILES,HT1080NT lethal,IL-1B inflam inh,HT1080 IDH1KD tx,DT40 TDP1 CPT,DT40 TDP1 no CPT
CCc1nn2c(=O)c(S(=O)(=O)Nc3ccc(Br)cc3F)c(C)nc2s1,x,x,x,-28%,-25%
Cc1ccc2nc(C(F)(F)F)c(C#N)c(N)c2c1,u,-101*,10µM*,21µM*,16µM*
COCCN(C(=O)c1ccco1)c1nc(-c2ccccc2)cs1,1%,20,1%,-1%,u
CN1C[C@@H]2C(c3ccc(Cl)nc3)C3(c4cccnc4)CC2(C3)[C@H]1c1ccccc1 (some centres undefined),-2%,0,5%,-5%,-23%
COc1cccc(CNC(=O)CSc2cc(=O)n(C)c3ccccc23)c1,19%,-19,26%,29%,4%
O=C(Nc1ccc(S(=O)(=O)N2CCOCC2)cc1)c1ccccc1Br,-1%,-15,1%,-17%,u
COc1ccc(CNC(=O)C2CCN(S(=O)(=O)c3cccc(-c4noc(C)n4)c3)CC2)cc1,x,x,x,23µM*,9.2µM*
CC(NC(=O)C1(c2cccs2)CCOCC1)c1ccccc1 (centres undefined),4%,1,2%,-8%,-25%
Cc1ccc(NC(=O)COC(=O)C(CC(C)C)N2C(=O)C3CC=CCC3C2=O)c(C)c1 (centres undefined),0%,0,-2%,-8%,-21%
Cc1ccc(C(=O)Nc2nc(=O)n(C(=O)C3CC3)s2)cc1,-2%,u,-10%,21µM*,16µM*
CCOc1ccc(NCc2nnc(SCc3ccc(Cl)cc3)n2-c2ccccc2)cc1,-9%,u,-19%,u,29µM*
COCC(=O)N1CCC2(CCCN(Cc3ccc(C#N)cc3)C2)CC1,x,x,x,4%,0%
COc1ccc(CCNCC(=O)Nc2ccc(C)c(S(=O)(=O)N(C)C)c2)cc1,-10%,-76*,-29%,-30%,4.6µM*
COC(=O)c1ccccc1NC(=O)CSc1nc(Nc2ccccc2)nc(N2CCOCC2)n1,-1%,0,-7%,u,u
CC(=O)Nc1c(O)c2cccc3c2n(c1=O)CCC3,18%,18,19%,10%,-5%
CC(=O)c1cccc(NC(=O)Nc2cccs2)c1,-5%,0,-1%,16µM*,u
CCCCNc1nc2ccccc2nc1Cl,12%,23,-6%,-6%,-25%
COC(=O)c1cccc(NC(=O)c2ccc3c(c2)C(=O)N(Cc2cccnc2)C3=O)c1,13%,20,18%,-1%,-2%
COc1ccc(-n2c(CCc3ccccc3)nnc2SCC(=O)NCc2ccccc2)cc1,-1%,-52*,-7%,u,u
CC[C@H]1CCCCc2ccccc2[C@@H](C(=O)C[C@@H](O)CC(C)=O)OC1=O,9%,36,4%,15µM*,u
COc1ccc(C(=O)NCC(C)(C)SCc2c(C)cc(C)cc2C)cc1,u,-72*,-9%,23µM*,16µM*
CC(C)(C)c1ccc(C(=O)NC(=S)Nc2nc3c(s2)CCCC3)cc1,-2%,u,12%,26µM*,29µM*
CCN(CC)c1ccc(/C=C/c2ccccn2)cc1,x,x,x,0.18µM*,0.28µM*
Cc1c(C(=O)Nc2cccc(S(=O)(=O)N3CCCC3)c2)oc2ccccc12,-1%,0,8%,u,-28%
Cc1cccc(-c2nc(C(N)=O)c3c(n2)n(-c2ccc4c(c2)OCO4)c(=O)n3C)c1,x,x,x,u,1.8µM*
SMILES,HT1080NT lethal,IL-1B inflam inh,HT1080 IDH1KD tx,DT40 TDP1 CPT,DT40 TDP1 no CPT
O=C1OC[C@@H]2CCCN2C(=O)[C@@H](CC(=O)N(CCO)Cc2ccccc2)C/C=C\CC[C@H]1Cc1ccc(F)cc1,0%,-12,-11%,u,u
CC(=O)N1CCc2cc(S(=O)(=O)NC(Cc3ccccc3)C(=O)NCc3ccccc3Cl)ccc21 (centres undefined),x,x,x,-6%,-20%
CN(C)S(=O)(=O)c1cccc(NC(=O)COc2cccc3ccccc23)c1,-1%,7,0%,-26%,-15%
Cc1nc2[nH]c(=O)[nH]c(=O)c2[nH]1,x,x,x,11%[9.04 µM],-20%[9.04 µM]
COc1ccc(NC(=O)c2c(NC(=O)c3ccc(Br)cc3)sc3c2CCCC3)cc1,x,x,x,u,21µM*
CC(=O)c1ccc(OCc2cc(C(=O)N(C)CC3COc4ccccc4O3)no2)cc1 (centres undefined),-1%,-26,0%,10µM*,13µM*
CC(=O)Oc1cc2c(c3ccccc13)CCC2=O,16%,-12,11%,30%,u
C/C(=N\NC(=S)NC(C)C)c1ccc(-n2ccnc2)cc1,15%,-17,6%[9.24 µM],3.3µM*,4.1µM*
Cc1cc(C)cc(-n2c(SCC(=O)Nc3ccccc3)nc3c(oc4ccccc43)c2=O)c1,x,x,x,15µM*,u
COCCC1CCCCN1C(=O)c1cc(COc2cccc(C(C)=O)c2)on1 (centres undefined),-3%,-12,-12%,23µM*,26µM*
O=C1c2ccccc2C2=Nc3ccccc3SC(c3cccc(F)c3)C12 (centres undefined),u,-7,u,16µM*,16µM*
COc1cccc(NC(=O)CN(C)C(=O)c2ccc3ccccc3c2)c1,4%,17,-4%,-3%,2%
CN(Cc1ccccc1)C(=O)COC(=O)c1ccc(=O)n(Cc2ccccc2)n1,5%,11,3%,15%,16%
Cn1cccc1/C=N/NC(=O)Cc1ccccc1,1%,-7,12%,-5%,-10%
CCCCCOC(=O)c1[nH]c2c(c1C)C(=O)C(C(=O)OC)C(C)C2 (centres undefined),-19%,u,-15%,9.2µM*,18µM*
Cc1ccc(-c2nc(=S)c3c(n2Cc2ccco2)CC(C)(C)OC3)cc1,0%,10,14%,16µM*,23µM*
Cc1cccc(N(C(=O)c2snc(C(N)=O)c2N)C(C)C(=O)NCC2CCCO2)c1 (centres undefined),1%,u,-3%,-2%,-22%
CC(C)c1csc(CN2CCC(N3CCC(C(=O)NCC4CCCO4)CC3)CC2)n1 (centres undefined),16%,16,1%,-11%,5%
CCCc1cc(=O)[nH]c(-n2[nH]c3c(c2=O)CCCC3)n1,u,34,u,16µM*,21µM*

# High-throughput results from PubChem BioAssay.
